molecular target: T1, GST-Aq-NF-kB (Amphimedon queenslandica, UniProt A9Y5G7 2-389); test: protein-binding microarray (PBM); PBM: ~300 nM protein, 6 mM HEPES pH 7.8, 80 mM KCl, 0.5 mM EDTA, 0.5 mM EGTA, 6% glycerol, 35 ng/ul poly-dIdC, 1% milk, 1 h, room temperature; Ap Aiptasia and Nv Nematostella (sea anemones) / Co Capsaspora / Aq Amphimedon (sponge) / Dm Drosophila / Hu human; RHD is the Rel homology domain; high values mean tight binding; settings: dsDNA, one strand shown
T1 sequence: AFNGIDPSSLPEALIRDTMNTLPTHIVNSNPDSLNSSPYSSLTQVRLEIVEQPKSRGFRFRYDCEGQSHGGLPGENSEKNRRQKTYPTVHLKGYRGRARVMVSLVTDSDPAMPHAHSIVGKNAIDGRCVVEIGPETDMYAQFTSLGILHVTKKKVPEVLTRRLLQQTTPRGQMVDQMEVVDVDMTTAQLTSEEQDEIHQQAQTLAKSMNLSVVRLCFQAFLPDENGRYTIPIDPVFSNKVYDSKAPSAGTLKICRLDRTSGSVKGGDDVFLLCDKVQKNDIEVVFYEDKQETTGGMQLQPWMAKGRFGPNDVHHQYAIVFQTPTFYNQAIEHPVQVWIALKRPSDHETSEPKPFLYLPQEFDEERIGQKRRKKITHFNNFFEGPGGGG

Row | Sequence | binding signal [z-score]
1 | CCGATTAACATCACGGAATGTCCTGATGTTAATCGGGTCTTGATTCGCTTGACGCTGCTG | 1.82
2 | CCGATTAACATCAAATTTCCGGATGATGTTAATCGGGTCTTGATTCGCTTGACGCTGCTG | 1.25
3 | CCGATTAACATCACTAAAATTCCTGATGTTAATCGGGTCTTGATTCGCTTGACGCTGCTG | 1.03
4 | CCGATTAACATCAGGAAATGTCCTGATGTTAATCGGGTCTTGATTCGCTTGACGCTGCTG | 1.67
5 | CCGATTAACATCACGGATATTCCTGATGTTAATCGGGTCTTGATTCGCTTGACGCTGCTG | 1.34
6 | CCGATTAACATCAAGGAATGTCCTGATGTTAATCGGGTCTTGATTCGCTTGACGCTGCTG | 1.74
7 | CCGATTAACATCACGGATTTTCCTGATGTTAATCGGGTCTTGATTCGCTTGACGCTGCTG | 3.35
8 | CCGATTAACATCAAGGAGTTTCCTGATGTTAATCGGGTCTTGATTCGCTTGACGCTGCTG | 2.55
9 | CCGATTAACATCACGGCTTTTCCTGATGTTAATCGGGTCTTGATTCGCTTGACGCTGCTG | 1.72
10 | CCGATTAACATCAGGAATTGCCATGATGTTAATCGGGTCTTGATTCGCTTGACGCTGCTG | 1.02
11 | CCGATTAACATCAGGAATCGCCCTGATGTTAATCGGGTCTTGATTCGCTTGACGCTGCTG | 2.28
12 | CCGATTAACATCAGGAAATATCCTGATGTTAATCGGGTCTTGATTCGCTTGACGCTGCTG | 1.24
13 | CCGATTAACATCAGCAAAATTCCTGATGTTAATCGGGTCTTGATTCGCTTGACGCTGCTG | 1.04
14 | CCGATTAACATCAAAAATCCGGTTGATGTTAATCGGGTCTTGATTCGCTTGACGCTGCTG | 1.32

— publication PMC5700166
